In the library only some 5.7% were active in any assay of this set; here they are far more common.
DAX1 inh-1: inhibits human nuclear receptor DAX1 | P51843 | HEK293 Gal4-DAX1 luciferase reporter, luminescence | inhibition, % at 6.75 µM | 340,000 compounds, 0.99% hits | AID 504766;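 active means inhibition above the mean over all tested compounds plus 3 SD, cut at about 4.2% in these data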;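 further: 0% = DAX1-transfected cells with DMSO and 100% = empty-vector control cells with DMSO; inhibition shows as a rise in luminescence from relieved DAX1 repression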
DAX1 inh-2: blocks DAX1 repression of SF-1 activated StAR promoter. HEK293T StAR-luciferase reporter, SF-1/DAX-1 repression relief. inhibition, % at 6.8 µM. 370,000 compounds, 1.1% hits;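 active means inhibition above the mean over all tested compounds plus 3 SD, cut at about 3.6% in these data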;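 further: 0% = DAX-1 cells with DMSO and 100% = cells lacking DAX-1 with DMSO; higher inhibition means more luminescence from relief of DAX-1 repression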
ssDAF12 agonist: S. stercoralis DAF-12 activation, primary screen; HEK293 ssDAF-12/GRIP1 lit1-tk-luc reporter, luminescence; % of 3 µM dafachronic acid response; activation, % at 6.8 µM; 370,000 compounds, 1% hits;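 active means activation above the mean over all tested compounds plus 3 SD, cut at about 0.9% in these data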;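 further: 0% = DMSO-only wells and 100% = 3 µM delta7-dafachronic acid wells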
hgDAF12 agonist: activates the H. glycines DAF-12 receptor ligand-binding domain; 370,000 compounds, 1.8% hits; HEK293 GAL4-hgDAF12 UAS-luciferase reporter, agonist luminescence; normalized to butyrate control; activation, % at 6.8 µM;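 active means activation above a cutoff set at the mean of all screened compounds plus 3 SD, cut at about 10% in these data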;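 further: 0% = DMSO wells and 100% = sodium butyrate wells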
AHR activator: activates the human aryl hydrocarbon receptor. P35869. AHR-responsive luciferase reporter cells, luminescence. activation, % at 5 µM. 320,000 compounds, 2.5% hits. AID 2796; in the data active means activation above about 47%;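 further: 0% = vehicle wells and 100% = reference agonist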
Target sequence (P35869 whole entry, looked up): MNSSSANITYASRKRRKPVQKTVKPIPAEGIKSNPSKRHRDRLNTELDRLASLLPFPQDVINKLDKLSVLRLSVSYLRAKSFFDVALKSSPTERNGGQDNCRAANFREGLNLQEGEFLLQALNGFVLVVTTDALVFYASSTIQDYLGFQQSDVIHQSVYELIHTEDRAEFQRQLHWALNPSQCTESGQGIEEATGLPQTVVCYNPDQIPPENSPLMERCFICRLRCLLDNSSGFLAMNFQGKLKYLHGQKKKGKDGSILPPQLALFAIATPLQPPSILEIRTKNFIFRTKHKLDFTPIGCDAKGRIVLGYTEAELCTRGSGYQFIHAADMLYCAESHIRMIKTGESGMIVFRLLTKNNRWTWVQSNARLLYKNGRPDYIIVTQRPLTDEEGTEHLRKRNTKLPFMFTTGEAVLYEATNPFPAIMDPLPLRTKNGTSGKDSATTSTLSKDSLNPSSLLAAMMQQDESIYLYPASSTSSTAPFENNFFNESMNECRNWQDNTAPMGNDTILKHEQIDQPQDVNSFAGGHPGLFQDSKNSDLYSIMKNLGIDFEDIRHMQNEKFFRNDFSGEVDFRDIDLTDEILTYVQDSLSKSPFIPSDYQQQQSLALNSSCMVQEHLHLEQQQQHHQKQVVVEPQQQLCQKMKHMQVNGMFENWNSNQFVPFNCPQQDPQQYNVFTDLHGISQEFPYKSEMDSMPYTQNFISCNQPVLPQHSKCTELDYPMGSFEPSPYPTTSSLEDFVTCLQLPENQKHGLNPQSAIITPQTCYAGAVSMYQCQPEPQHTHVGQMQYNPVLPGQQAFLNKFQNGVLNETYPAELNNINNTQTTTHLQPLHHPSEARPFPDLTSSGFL
hcDAF-12 act: activates DAF-12 receptor from parasite H. contortus | HEK293 hcDAF-12 lit1-tk-luc reporter, luminescence; 0% DMSO, 100% Δ7-dafachronic acid | activation, % at 6.8 µM | 370,000 compounds, 1.4% hits | AID 652067;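 active means activation above the mean of all tested compounds plus 3 SD, cut at about 5.5% in these data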;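 further: 100% = response to 3 µM Δ7-dafachronic acid high control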
The depositor's hits bear a star; nt = not tested or not shown.

SMILES	DAX1 inh-1	DAX1 inh-2	ssDAF12 agonist	hgDAF12 agonist	AHR activator	hcDAF-12 act
Cc1ccc(S(=O)(=O)N[C@@H](CC(C)C)C(=O)N2CCC(C(=O)N[C@@H](Cc3ccccc3)C(=O)O)CC2)cc1	6.9*	0	-1	0	0	0
Cc1ccc(NC(=O)Cc2c[nH]c3ccccc23)cc1S(=O)(=O)N1CCCCCC1	0	0	-1	3	26	6.2*
Nc1c(C(=O)c2ccc(Cl)cc2)sc2c1c(=O)[nH]c(=O)n2-c1ccccc1	0	1	-2	0	1	-4
O=C(c1cccn2c(=O)c3cc(Cl)ccc3nc12)N1CCN(Cc2ccc3c(c2)OCO3)CC1	0	-1	-1	-3	70*	1
CCOC(=O)CSc1nc2ccsc2c(=O)[nH]1	1	0	-1	2	2	0
Cc1ccc(NC(=O)C2COc3ccccc3O2)cc1C (centres undefined)	4.9*	nt	nt	nt	-4	nt
Nc1ccc2c(c1)C(=O)C(=O)c1ccccc1-2	-4	-5	-4	-17	-16	-8
CCOc1ccc(N=C2NC(=O)S/C2=C\c2ccc(N(C)C)cc2)cc1	3	4	-1	8	62*	4
CCCc1ccc(NC(=O)C2CCCN(c3cnccn3)C2)cc1 (centres undefined)	1	0	-1	3	48*	-2
COc1ccccc1C=NNC(=O)c1ccccc1OCCOc1ccccc1	0	-2	0	4	51*	0
O=C(O)Cc1sc(Nc2ccc(F)cc2)nc1-c1cccs1	3	2	0	15*	17	3
CCOc1cc(-c2sc(Nc3ccccc3)n[n+]2-c2ccc(F)cc2)ccc1OC	1	0	-1	2	10	1
Cc1[nH]c2ccccc2c1/C=C/c1nc2ccccc2c(=O)n1CCO	-3	-2	-1	-1	52*	-1
O=C(NCCc1cccs1)C1CC(c2ccccc2[N+](=O)[O-])=NO1 (centres undefined)	3	2	0	5	13	5.8*
COc1cccc(N/C=C/C(=O)c2ccc(OC)c(OC)c2)c1	2	0	-1	2	-7	-2
CCCOc1ccc(CC(=O)NCc2ccco2)cc1OC	0	-1	-1	1	3	-1
Cc1n[nH]c(=O)c2c(NC(=O)CSc3nn(-c4ccccc4)c(=S)s3)oc(C)c12	1	-1	1.1*	-1	35	3
Clc1ccc(-c2c[nH]c3ccccc23)nn1	0	0	0	3	23	1
CC(C)C(=O)Nc1cccc(NC(=O)c2cccc([N+](=O)[O-])c2)c1	5.5*	-2	-1	0	7	-2
COc1ccc(OC(=O)c2cc3ccccc3o2)cc1	0	0	-1	1	4	1
Clc1ccc(OCCn2ccnc2)c(Cl)c1	8.9*	0	-2	1	25	-2
COc1ccc(C2=Nn3c(nnc3-c3ccncc3)SC2)cc1OC	0	-1	-2	-1	24	-2
CCC(C)[C@H](N)c1nnc(SCC(=O)Nc2ccc(C)cc2C)o1 (some centres undefined)	1	0	-1	0	10	5
Cc1cc2c(c(C)c1CCO)C(=O)[C@H](C)C2	4.7*	1	-1	2	2	-1
COc1ccccc1C1N(c2cc(Cl)ccc2OC)C(=O)C2CCCN21 (centres undefined)	0	1	-1	-3	4	0
SMILES	DAX1 inh-1	DAX1 inh-2	ssDAF12 agonist	hgDAF12 agonist	AHR activator	hcDAF-12 act
CCCC(C)NC(=O)CSc1nc2ccc(C)cc2[nH]1 (centres undefined)	0	0	-1	-4	51*	-1
CSc1cccc(NC(=S)NC(=O)CCc2ccccc2)c1	1	1	0	2	54*	-1
CC1(C)CCC(=O)N2CC[C@H]3C[C@H](OC(=O)Nc4ccc5c(c4)OCO5)C[C@@H]1[C@H]32	1	0	-1	9	60*	1
Brc1cccc(C2Nc3cccc4cccc(c34)N2)c1	5.2*	0	0	2	35	2
O=C1c2ccccc2NC(c2ccc(Cl)cc2Cl)N1O (centres undefined)	1	0	-1	2	0	2
CCC(=O)Nc1ccc(OC)cc1OC	1	-1	-1	1	12	0
Cc1ccc(/C=C/C(=O)NC2CCS(=O)(=O)C2)cc1 (centres undefined)	1	0	-2	0	8	1
O=C(Nc1nc2ccccc2s1)c1cccc(N2C(=O)CCC2=O)c1	1	3	0	7	34	3
Cc1c(C#N)c(O)[nH]c(=O)c1N=Nc1ccc(Cl)c(C(=O)O)c1	2	0	-1	4	1	1
NC(=O)COc1ccccc1	1	0	1.2*	1	-1	1
CNc1ncnc2c1ncn2[C@@H]1O[C@H](CO)[C@@H](O)[C@H]1O	-1	0	-1	1	60*	-2
CN(C)S(=O)(=O)c1cc(NC(=O)COC(=O)CC2CC3CCC2C3)ccc1Cl (centres undefined)	-1	2	-1	-2	-1	-1
COc1ccc(O)c(-c2cc(-c3cccc(Br)c3)n[nH]2)c1	0	0	0	6	64*	3
CC(=O)N1CCN2C(=O)C1CCCC(=O)c1cc(C(C)C)ccc12 (centres undefined)	1	1	-1	-2	2	-1
O=C(Nc1ccccn1)c1ccc(S(=O)(=O)N2CCCCC2)cc1	1	3.8*	0	5	1	2
COc1cc(/C=N/Nc2snc(SC)c2C#N)cc(OC)c1OC	-3	-1	-2	-3	2	-1
CCCN(CC(=O)Nc1ccc(NC(C)=O)cc1)CC(=O)Nc1ccc(F)c(F)c1F	4.6*	-1	-1	-1	2	-3
Cc1ccc(NC(=O)C2C3CCCCC32)cc1[N+](=O)[O-] (centres undefined)	3	0	-1	6	1	3
O=C(O)c1ccccc1C(=O)c1ccc2c(c1)N(Cc1cccc(F)c1)C(=O)CO2	0	-1	-2	-1	5	-1
Cn1cccc1C1C=C(c2ccc(C(C)(C)C)cc2)Nc2ncnn21 (centres undefined)	-1	-1	-1	3	67*	-1
CC(C)c1c(Cl)c(O)c(-c2ccccc2)c(=O)n1-c1ccc(F)cc1	-1	0	0	0	16	5.7*
N/C(=N\OC(=O)Nc1ccccc1)c1cccc(C(F)(F)F)c1	-1	1	-1	2	2	-2
COc1ccc(-c2noc(CCC(=O)N3CCC(c4cc(C)ccc4C)CC3)n2)cc1	0	0	3.0*	4	nt	-2
C/C(=N\NC(=S)NC(C)C)c1ccc(Cl)c([N+](=O)[O-])c1	4.6*	0	-1	-2	5	-1
O=C(CSc1nc2ccccc2c(=O)n1-c1ccc(Cl)cc1)N/N=C/C=C/c1ccccc1[N+](=O)[O-]	3	-1	-1	4	3	5.8*

Screening data from PubChem.
